Measurements as given in PubChem BioAssay AID1159580 (chemical genetic matrix, 2015).
Screen size: about 5,500 compounds; about 2,000 (36%) were called active. Another 18% or so got no clear call; they are omitted. Rule as the data show it: active = normalized growth mostly below about 0.91 (no sharp cut-off); inconclusive = no clear call, values can overlap the other calls; inactive = mostly above about 0.92. The list shows a part of the results.

Assay: chemical genetic growth profiling, strain panel (AID 1159580);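 also: tested at 20 µM; growth read once vehicle control cultures reached saturation at 30 °C; 1 = growth at the plate median or of vehicle wells; lower values mean less growth of the strain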
Conditions: S. cerevisiae deletion strains, growth OD

Measured: normalized growth

CC(=O)O[C@H]1CCC2(C)C3=C(CCC2C1(C)C)[C@@]1(C)CC[C@@H](C(C)CCC=C(C)C)[C@]1(C)CC3 (some centres not stated)
inactive: locus YAL021C, strain ccr4, hits give low values 1.02 | locus YAL026C, strain drs2, hits give low values 1.03 | locus YAL030W, strain snc1, hits give low values 1.03 | locus YBL061C, strain skt5, hits give low values 1.04 | locus YBR009C, strain hhf1, hits give low values 1.03 | locus YBR021W, strain FUR4, hits give low values 0.912 | locus YBR023C, strain chs3, hits give low values 1.03 | locus YBR171W, strain sec66, hits give low values 1.05 | locus YBR229C, strain ROT2, hits give low values 1.04 | locus YBR231C, strain swc5, hits give low values 1.04 | locus YBR279W, strain paf1, hits give low values 1.02 | locus YCL011C, strain gbp2, hits give low values 1.04 | locus YCL016C, strain dcc1, hits give low values 1.03 | locus YCL029C, strain bik1, hits give low values 1.01 | locus YCL061C, strain MRC1, hits give low values 1.04 | locus YCL069W, strain vba3, hits give low values 1.03 | locus YCR088W, strain abp1, hits give low values 1.03 | locus YDL005C, strain med2, hits give low values 1.03 | locus YDL035C, strain GPR1, hits give low values 0.911 | locus YDL040C, strain nat1, hits give low values 1.03 | locus YDL074C, strain BRE1, hits give low values 0.973 | locus YDL101C, strain DUN1, hits give low values 1.02 | locus YDL185W, strain tfp1, hits give low values 1.05 | locus YDL192W, strain arf1, hits give low values 1.03 | locus YDR001C, strain nth1, hits give low values 1.03 | locus YDR069C, strain doa4, hits give low values 1.03 | locus YDR101C, strain arx1, hits give low values 1.02 | locus YDR137W, strain rgp1, hits give low values 1.02 | locus YDR150W, strain NUM1, hits give low values 1.05 | locus YDR159W, strain sac3, hits give low values 1.07 | locus YDR162C, strain NBP2, hits give low values 1.01 | locus YDR195W, strain ref2 1.03 | locus YDR297W, strain sur2, hits give low values 1.03 | locus YDR318W, strain mcm21, hits give low values 1.02 | locus YDR334W, strain swr1, hits give low values 1.04 | locus YDR335W, strain msn5, hits give low values 1.02 | locus YDR388W, hits give low values 1.06 | locus YDR392W, strain spt3, hits give low values 1.04 | locus YDR502C, strain sam2, hits give low values 1.01 | locus YEL003W, strain gim4, hits give low values 1.02 | locus YEL037C, strain rad23, hits give low values 1.02 | locus YEL061C, strain CIN8 (second series), hits give low values 1.03 | locus YEL061C, strain CIN8, hits give low values 1.04 | locus YER015W, strain faa2, hits give low values 1.03 | locus YER016W, strain bim1, hits give low values 1.04 | locus YER110C, hits give low values 1.06 | locus YER111C, strain swi4, hits give low values 1.04 | locus YER155C, strain BEM2 (second series), hits give low values 1.04 | locus YER155C, strain BEM2, hits give low values 1.03 | locus YER167W, strain BCK2, hits give low values 1.03 | locus YFR010W, strain ubp6, hits give low values 1.03 | locus YGL078C, strain dbp3, hits give low values 0.932 | locus YGL086W, strain mad1, hits give low values 1.02 | locus YGL167C, strain pmr1, hits give low values 1.04 | locus YGL173C, strain kem1, hits give low values 1.02 | locus YGL227W, strain vid30, hits give low values 1.03 | locus YGL240W, strain doc1, hits give low values 1.03 | locus YGL248W, strain PDE1, hits give low values 1 | locus YGL253W, strain hxk2, hits give low values 1.02 | locus YGR078C, strain PAC10, hits give low values 1 | locus YGR135W, strain pre9, hits give low values 1 | locus YGR229C, strain SMI1, hits give low values 0.963 | locus YGR252W, strain gcn5, hits give low values 0.884 | locus YHR013C, strain ard1, hits give low values 1.08 | locus YHR027C, strain rpn1, hits give low values 1.02 | locus YHR079C, strain IRE1 (second series), hits give low values 1.06 | locus YHR094C, strain hxt1, hits give low values 1.06 | locus YHR129C, strain ARP1, hits give low values 1.04 | locus YHR142W, strain chs7, hits give low values 1.04 | locus YHR200W, strain rpn10, hits give low values 1.03 | locus YIL066C, strain RNR3, hits give low values 1.02 | locus YIL073C, strain SPO22, hits give low values 1.06 | locus YIL125W, strain kgd1, hits give low values 1.01 | locus YJL092W, strain hpr5, hits give low values 1.03 | locus YJL095W, strain BCK1 (second series), hits give low values 1.03 | locus YJL095W, strain BCK1, hits give low values 1.03 | locus YJL115W, strain asf1, hits give low values 1.04 | locus YJL129C, strain trk1, hits give low values 1.07 | locus YJL134W, strain LCB3, hits give low values 1.04 | locus YJL154C, strain vps35, hits give low values 1.03 | locus YJL164C, strain tpk1, hits give low values 1.02 | locus YJL166W, strain qcr8, hits give low values 1.03 | locus YJL168C, strain set2, hits give low values 1.06 | locus YJL187C, strain SWE1 (second series), hits give low values 0.989 | locus YJL187C, strain SWE1, hits give low values 1.01 | locus YJR043C, strain POL32, hits give low values 0.941 | locus YJR075W, strain HOC1, hits give low values 1.04 | locus YKL068W, hits give low values 1.04 | locus YKL085W, strain MDH1 (second series), hits give low values 1.03 | locus YKL085W, strain MDH1, hits give low values 1.03 | locus YKL160W, strain elf1, hits give low values 1.02 | locus YKR001C, strain vps1, hits give low values 0.997 | locus YKR026C, strain gcn3, hits give low values 1.04 | locus YKR091W, strain srl3, hits give low values 1.03 | locus YLL001W, strain dnm1, hits give low values 1.03 | locus YLL026W, hits give low values 1.02 | locus YLL041C, strain sdh2, hits give low values 1.05 | locus YLR027C, strain aat2, hits give low values 1.04 | locus YLR039C, strain RIC1, hits give low values 1.08 | locus YLR058C, strain SHM2, hits give low values 1.01 | locus YLR102C, strain apc9, hits give low values 1.05 | locus YLR221C, strain rsa3, hits give low values 1.03 | locus YLR258W, strain gsy2, hits give low values 1.04 | locus YLR262C, strain YPT6 (second series), hits give low values 1.02 | locus YLR262C, strain YPT6, hits give low values 0.994 | locus YLR268W, strain sec22, hits give low values 1.02 | locus YLR320W, strain mms22, hits give low values 1.05 | locus YLR330W, strain CHS5, hits give low values 1.03 | locus YLR342W, strain FKS1 (second series), hits give low values 0.953 | locus YLR342W, strain FKS1, hits give low values 1.04 | locus YLR357W, strain rsc2, hits give low values 1.04 | locus YLR370C, strain arc18, hits give low values 1.02 | locus YLR384C, strain iki3, hits give low values 1.05 | locus YLR418C, strain cdc73, hits give low values 1.09 | locus YML016C, strain PPZ1, hits give low values 1.05 | locus YML032C, strain rad52, hits give low values 0.994 | locus YML120C, strain ndi1, hits give low values 1.03 | locus YML124C, strain tub3, hits give low values 1.06 | locus YMR058W, strain fet3, hits give low values 1.03 | locus YMR078C, strain ctf18, hits give low values 1.08 | locus YMR125W, strain sto1, hits give low values 1.03 | locus YMR129W, hits give low values 1.03 | locus YMR205C, strain PFK2, hits give low values 1.04 | locus YMR223W, strain ubp8, hits give low values 1.01 | locus YMR231W, strain pep5, hits give low values 1 | locus YMR307W, strain GAS1, hits give low values 0.972 | locus YNL067W, strain RPL9B, hits give low values 0.969 | locus YNL071W, strain lat1, hits give low values 1.03 | locus YNL209W, strain ssb2, hits give low values 1.04 | locus YNL233W, strain BNI4, hits give low values 1.04 | locus YNL248C, strain rpa49, hits give low values 1.02 | locus YNL250W, strain rad50, hits give low values 1.04 | locus YNL271C, strain bni1, hits give low values 1.05 | locus YNL298W, strain CLA4, hits give low values 0.986 | locus YNL307C, strain MCK1, hits give low values 1.07 | locus YNL322C, strain KRE1 (second series), hits give low values 1.03 | locus YNR049C, strain mso1, hits give low values 1.03 | locus YNR052C, strain pop2, hits give low values 0.99 | locus YOL012C, strain htz1 1.57 | locus YOL147C, strain pex11, hits give low values 1.05 | locus YOR001W, strain rrp6, hits give low values 1.01 | locus YOR061W, strain CKA2, hits give low values 0.996 | locus YOR069W, strain VPS5, hits give low values 1.03 | locus YOR070C, strain gyp1, hits give low values 1.01 | locus YOR080W, strain dia2, hits give low values 1.02 | locus YOR083W, strain WHI5, hits give low values 1.01 | locus YOR106W, strain vam3, hits give low values 1 | locus YOR136W, strain idh2, hits give low values 1.04 | locus YOR144C, strain elg1, hits give low values 1.04 | locus YOR184W, strain ser1, hits give low values 0.926 | locus YOR265W, strain rbl2, hits give low values 1.03 | locus YOR270C, strain vph1, hits give low values 0.999 | locus YOR290C, strain snf2, hits give low values 1.02 | locus YOR316C, strain cot1, hits give low values 1.06 | locus YPL051W, strain arl3, hits give low values 1.01 | locus YPL078C, strain atp4, hits give low values 1.02 | locus YPL106C, strain sse1, hits give low values 1.09 | locus YPL240C, strain hsp82, hits give low values 1.03 | locus YPL241C, strain CIN2, hits give low values 1.05 | locus YPR119W, strain clb2, hits give low values 1.06 | locus YPR141C, strain kar3, hits give low values 1.08 | locus YPR163C, strain tif3, hits give low values 1.04 | locus YPR167C, strain met16, hits give low values 1.03 | strain wtn01, hits give low values 0.997
active: locus YIR030C, strain dcg1, hits give low values 1.08 [resistant] | locus YKL009W, strain mrt4, hits give low values 0.846 | locus YLR371W, strain rom2, hits give low values 1.1 [resistant]
